Source: PubChem BioAssay AID1159580 (chemical genetic matrix, 2015)
Values joined by “and” are separate entries in the source; they are usually repeats but may differ in a detail not shown here. Equal values may be shown once. Among all 5,500 compounds or so, about 2,000 (36%) were called active. About 18% were inconclusive and are not listed. Cut-off read from the data, not from the text of the source: active = normalized growth mostly below about 0.91 (no sharp cut-off); inconclusive = no clear call, values can overlap the other calls; inactive = mostly above about 0.92. The list shows a part of the results. Where a structure was tested more than once in an assay, its records may differ in their call.

Experiment: chemical genetic growth profiling, strain panel (AID 1159580);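 note: tested at 20 µM; growth read once vehicle control cultures reached saturation at 30 °C; 1 = growth at the plate median or of vehicle wells; lower values mean less growth of the strain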
Conditions: growth OD

Measured: normalized growth

C/C=C/CC(C)C(O)C1C(=O)NC(CC)C(=O)N(C)CC(=O)N(C)C(CC(C)C)C(=O)NC(C(C)C)C(=O)N(C)C(CC(C)C)C(=O)NC(C)C(=O)NC(C)C(=O)N(C)C(CC(C)C)C(=O)N(C)C(CC(C)C)C(=O)N(C)C(C(C)C)C(=O)N1C (stereo unspecified)
inactive: S. cerevisiae deletion strains, locus YJR075W, strain HOC1, stronger effect = lower value 0.978 | S. cerevisiae deletion strains, locus YKL009W, strain mrt4, stronger effect = lower value 1.01 | S. cerevisiae deletion strains, locus YKL068W, stronger effect = lower value 1 | S. cerevisiae deletion strains, locus YKL085W, strain MDH1 (second series), stronger effect = lower value 0.984 | S. cerevisiae deletion strains, locus YKL085W, strain MDH1, stronger effect = lower value 0.984 | S. cerevisiae deletion strains, locus YKL160W, strain elf1, stronger effect = lower value 1.04 | S. cerevisiae deletion strains, locus YKL190W, strain CNB1, stronger effect = lower value 0.999 | S. cerevisiae deletion strains, locus YKR026C, strain gcn3, stronger effect = lower value 1.01 | S. cerevisiae deletion strains, locus YKR091W, strain srl3, stronger effect = lower value 1.02 | S. cerevisiae deletion strains, locus YLL001W, strain dnm1, stronger effect = lower value 1.02 | S. cerevisiae deletion strains, locus YLL026W, stronger effect = lower value 1.01 | S. cerevisiae deletion strains, locus YLL041C, strain sdh2, stronger effect = lower value 1.02 | S. cerevisiae deletion strains, locus YLR027C, strain aat2, stronger effect = lower value 1.02 | S. cerevisiae deletion strains, locus YLR058C, strain SHM2, stronger effect = lower value 1.01 | S. cerevisiae deletion strains, locus YLR102C, strain apc9, stronger effect = lower value 1.01 | S. cerevisiae deletion strains, locus YLR113W, strain HOG1, stronger effect = lower value 0.986 | S. cerevisiae deletion strains, locus YLR221C, strain rsa3, stronger effect = lower value 1.02 | S. cerevisiae deletion strains, locus YLR258W, strain gsy2, stronger effect = lower value 1.01 | S. cerevisiae deletion strains, locus YLR268W, strain sec22, stronger effect = lower value 1.01 | S. cerevisiae deletion strains, locus YLR320W, strain mms22, stronger effect = lower value 1.01 | S. cerevisiae deletion strains, locus YLR330W, strain CHS5, stronger effect = lower value 1.01 | S. cerevisiae deletion strains, locus YLR357W, strain rsc2, stronger effect = lower value 0.978 | S. cerevisiae deletion strains, locus YLR370C, strain arc18, stronger effect = lower value 1.01 | S. cerevisiae deletion strains, locus YLR371W, strain rom2, stronger effect = lower value 1.03 | S. cerevisiae deletion strains, locus YLR384C, strain iki3, stronger effect = lower value 1.01 | S. cerevisiae deletion strains, locus YLR418C, strain cdc73, stronger effect = lower value 0.925 | S. cerevisiae deletion strains, locus YML016C, strain PPZ1, stronger effect = lower value 1.02 | S. cerevisiae deletion strains, locus YML032C, strain rad52, stronger effect = lower value 1.04 | S. cerevisiae deletion strains, locus YML120C, strain ndi1, stronger effect = lower value 1.02 | S. cerevisiae deletion strains, locus YML124C, strain tub3, stronger effect = lower value 1.03 | S. cerevisiae deletion strains, locus YMR058W, strain fet3, stronger effect = lower value 1.02 | S. cerevisiae deletion strains, locus YMR078C, strain ctf18, stronger effect = lower value 1.01 | S. cerevisiae deletion strains, locus YMR125W, strain sto1, stronger effect = lower value 0.915 | S. cerevisiae deletion strains, locus YMR129W, stronger effect = lower value 1.01 | S. cerevisiae deletion strains, locus YMR205C, strain PFK2, stronger effect = lower value 0.978 | S. cerevisiae deletion strains, locus YMR223W, strain ubp8, stronger effect = lower value 1.04 | S. cerevisiae deletion strains, locus YMR263W, strain SAP30, stronger effect = lower value 0.99 | S. cerevisiae deletion strains, locus YNL067W, strain RPL9B, stronger effect = lower value 0.97 | S. cerevisiae deletion strains, locus YNL071W, strain lat1, stronger effect = lower value 1.03 | S. cerevisiae deletion strains, locus YNL128W, strain TEP1, stronger effect = lower value 0.948 | S. cerevisiae deletion strains, locus YNL153C, strain GIM3, stronger effect = lower value 0.97 | S. cerevisiae deletion strains, locus YNL175C, strain NOP13, stronger effect = lower value 0.963 | S. cerevisiae deletion strains, locus YNL183C, strain NPR1, stronger effect = lower value 0.955 | S. cerevisiae deletion strains, locus YNL197C, strain WHI3, stronger effect = lower value 0.955 | S. cerevisiae deletion strains, locus YNL209W, strain ssb2, stronger effect = lower value 1.01 | S. cerevisiae deletion strains, locus YNL224C, strain SQS1, stronger effect = lower value 0.966 | S. cerevisiae deletion strains, locus YNL233W, strain BNI4, stronger effect = lower value 0.986 | S. cerevisiae deletion strains, locus YNL248C, strain rpa49, stronger effect = lower value 1.02 | S. cerevisiae deletion strains, locus YNL250W, strain rad50, stronger effect = lower value 1.01 | S. cerevisiae deletion strains, locus YNL271C, strain bni1, stronger effect = lower value 1.01 | S. cerevisiae deletion strains, locus YNL298W, strain CLA4, stronger effect = lower value 0.987 | S. cerevisiae deletion strains, locus YNL307C, strain MCK1, stronger effect = lower value 1.04 | S. cerevisiae deletion strains, locus YNL322C, strain KRE1 (second series), stronger effect = lower value 1.01 | S. cerevisiae deletion strains, locus YNL322C, strain KRE1, stronger effect = lower value 1.03 and 1 | S. cerevisiae deletion strains, locus YNR049C, strain mso1, stronger effect = lower value 1.02 | S. cerevisiae deletion strains, locus YNR052C, strain pop2, stronger effect = lower value 1.04 | S. cerevisiae deletion strains, locus YOL006C, strain TOP1, stronger effect = lower value 0.83 | S. cerevisiae deletion strains, locus YOL012C, strain htz1 1.73 | S. cerevisiae deletion strains, locus YOL147C, strain pex11, stronger effect = lower value 1.02 | S. cerevisiae deletion strains, locus YOR001W, strain rrp6, stronger effect = lower value 1.03 | S. cerevisiae deletion strains, locus YOR061W, strain CKA2, stronger effect = lower value 0.967 | S. cerevisiae deletion strains, locus YOR069W, strain VPS5, stronger effect = lower value 1.02 | S. cerevisiae deletion strains, locus YOR070C, strain gyp1, stronger effect = lower value 1.01 | S. cerevisiae deletion strains, locus YOR080W, strain dia2, stronger effect = lower value 1 | S. cerevisiae deletion strains, locus YOR083W, strain WHI5 (second series), stronger effect = lower value 0.869 | S. cerevisiae deletion strains, locus YOR083W, strain WHI5, stronger effect = lower value 1.02 | S. cerevisiae deletion strains, locus YOR106W, strain vam3, stronger effect = lower value 0.975 | S. cerevisiae deletion strains, locus YOR136W, strain idh2, stronger effect = lower value 1.03 | S. cerevisiae deletion strains, locus YOR144C, strain elg1, stronger effect = lower value 1.02 | S. cerevisiae deletion strains, locus YOR184W, strain ser1, stronger effect = lower value 1.03 | S. cerevisiae deletion strains, locus YOR231W, strain MKK1, stronger effect = lower value 0.975 | S. cerevisiae deletion strains, locus YOR265W, strain rbl2, stronger effect = lower value 1.02 | S. cerevisiae deletion strains, locus YOR270C, strain vph1, stronger effect = lower value 0.895 | S. cerevisiae deletion strains, locus YOR290C, strain snf2, stronger effect = lower value 0.995 | S. cerevisiae deletion strains, locus YOR316C, strain cot1, stronger effect = lower value 1.01 | S. cerevisiae deletion strains, locus YPL051W, strain arl3, stronger effect = lower value 1.02 | S. cerevisiae deletion strains, locus YPL055C, strain LGE1, stronger effect = lower value 0.949 | S. cerevisiae deletion strains, locus YPL078C, strain atp4, stronger effect = lower value 1.02 | S. cerevisiae deletion strains, locus YPL106C, strain sse1, stronger effect = lower value 0.944 | S. cerevisiae deletion strains, locus YPL240C, strain hsp82, stronger effect = lower value 1.02 | S. cerevisiae deletion strains, locus YPL241C, strain CIN2, stronger effect = lower value 1.01 and 0.975 | S. cerevisiae deletion strains, locus YPL256C, strain CLN2, stronger effect = lower value 1.02 | S. cerevisiae deletion strains, locus YPR119W, strain clb2, stronger effect = lower value 1.02 | S. cerevisiae deletion strains, locus YPR141C, strain kar3, stronger effect = lower value 1 | S. cerevisiae deletion strains, locus YPR163C, strain tif3, stronger effect = lower value 1.02 | S. cerevisiae deletion strains, locus YPR167C, strain met16, stronger effect = lower value 1.02 | S. cerevisiae deletion strains, strain wtn01, stronger effect = lower value 1.02 | S. cerevisiae strains, strain wild type, stronger effect = lower value 1
active: S. cerevisiae deletion strains, locus YKR001C, strain vps1, stronger effect = lower value 0.619 | S. cerevisiae deletion strains, locus YLR039C, strain RIC1, stronger effect = lower value 0.621 | S. cerevisiae deletion strains, locus YLR262C, strain YPT6 (second series), stronger effect = lower value 0.573 | S. cerevisiae deletion strains, locus YLR262C, strain YPT6, stronger effect = lower value 0.509 | S. cerevisiae deletion strains, locus YLR342W, strain FKS1 (second series), stronger effect = lower value 0.173 | S. cerevisiae deletion strains, locus YLR342W, strain FKS1, stronger effect = lower value 0.247 | S. cerevisiae deletion strains, locus YMR231W, strain pep5, stronger effect = lower value 0.404
0.292 (active) and 1.01 (inactive): S. cerevisiae deletion strains, locus YMR307W, strain GAS1, stronger effect = lower value
